Only a selection was taken, and hits are over-represented in it overall.
IDE exosite inh: exo-site inhibitors of human insulin-degrading enzyme | P14735 | purified IDE, FL-6b probe fluorescence polarization; stronger effect = lower value | z-score at 20 µM | 17,000 tested, 6.3% active | AID 1259349;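 active = z-score of -3 or lower, meaning strong loss of probe binding signal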;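 note: His-tagged human IDE residues 42-1019 made in E. coli with 30 nM FL-6b probe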
Target sequence (P14735 42-1019 limits assumed): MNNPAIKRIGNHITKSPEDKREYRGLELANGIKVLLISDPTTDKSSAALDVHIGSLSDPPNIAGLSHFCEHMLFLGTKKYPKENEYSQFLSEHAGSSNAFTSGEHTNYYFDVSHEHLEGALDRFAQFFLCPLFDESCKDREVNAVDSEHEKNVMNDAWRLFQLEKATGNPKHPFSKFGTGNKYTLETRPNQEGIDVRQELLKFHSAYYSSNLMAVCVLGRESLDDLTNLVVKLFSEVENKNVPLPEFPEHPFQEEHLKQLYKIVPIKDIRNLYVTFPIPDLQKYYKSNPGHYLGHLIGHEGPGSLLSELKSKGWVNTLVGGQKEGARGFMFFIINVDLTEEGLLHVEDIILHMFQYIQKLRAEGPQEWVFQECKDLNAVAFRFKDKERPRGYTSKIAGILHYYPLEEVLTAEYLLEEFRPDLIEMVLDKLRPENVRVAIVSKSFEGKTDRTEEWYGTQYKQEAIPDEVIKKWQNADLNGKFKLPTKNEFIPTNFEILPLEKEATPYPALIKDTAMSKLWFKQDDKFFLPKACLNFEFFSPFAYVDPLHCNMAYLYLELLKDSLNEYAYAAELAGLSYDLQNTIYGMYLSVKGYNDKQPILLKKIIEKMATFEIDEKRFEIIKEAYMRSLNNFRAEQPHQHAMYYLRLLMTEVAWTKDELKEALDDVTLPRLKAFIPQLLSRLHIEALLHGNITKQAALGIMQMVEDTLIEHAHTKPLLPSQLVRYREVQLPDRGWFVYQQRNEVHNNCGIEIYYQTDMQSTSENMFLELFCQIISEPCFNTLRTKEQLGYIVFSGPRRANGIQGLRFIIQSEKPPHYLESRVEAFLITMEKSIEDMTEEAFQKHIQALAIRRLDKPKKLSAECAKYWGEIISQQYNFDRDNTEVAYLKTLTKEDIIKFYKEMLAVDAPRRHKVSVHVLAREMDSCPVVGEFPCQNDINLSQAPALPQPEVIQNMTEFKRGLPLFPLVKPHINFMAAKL
Hits are given with their value; – = inactive; ! = a repeat was not active.

SMILES	IDE exosite inh
O=C1CN(Cc2ccc(F)cc2)C[C@@H]2[C@H](c3ccc(Br)cc3)[C@H](CO)N12	–
O=C(CN1CCOCC1)N1CCCCN2[C@H](C1)[C@@H](c1ccc(/C=C/c3ccccc3)cc1)[C@@H]2CO	-4.6
Cc1ccc(-c2ccc([C@@H]3[C@@H](CO)N4C(=O)CN(C(=O)Cc5ccccn5)C[C@H]34)cc2)cc1	–
Cc1ccccc1-c1ccc([C@H]2[C@H](CO)N3CCCCN(CC4CC4)C[C@@H]23)cc1	–
CC(C)NC(=O)N(C)C[C@@H]1Oc2ccc(NC(=O)Cc3ccccc3)cc2CC(=O)N([C@@H](C)CO)C[C@H]1C	–
O=C(C1CC1)N1CC(=O)N2[C@H](CO)[C@H](c3ccc(C#CCc4ccccc4)cc3)[C@H]2C1	–
Cc1cccc(-c2ccc([C@@H]3[C@@H](CO)N4C(=O)CN(C(=O)Cc5ccccn5)C[C@H]34)cc2)c1	-5.7
Fc1cccc(CN2C[C@@H]3N[C@H](C2)C3c2ccc(/C=C/c3ccccc3)cc2)c1 (stereo partly drawn)	–
CC(C)C#Cc1ccc([C@H]2[C@@H](CO)N3CCCCN(C(=O)NC(C)C)C[C@H]23)cc1	–
C[C@@H]1CN([C@@H](C)CO)C(=O)c2cc(C3=CCCC3)cnc2O[C@@H]1CN(C)C(=O)Nc1ccc(C(F)(F)F)cc1	–
Cc1cccc(-c2ccc([C@H]3[C@@H](CO)N4CCCCN(S(=O)(=O)c5ccccc5F)C[C@H]34)cc2)c1	-3.5
CN(C)C(=O)c1ccc(-c2ccc(C3[C@@H]4CN(C(=O)c5ccccn5)C[C@H]3N4)cc2)cc1 (stereo partly drawn)	–
O=C1CN(S(=O)(=O)Cc2ccccc2)C[C@H]2[C@@H](c3ccc(C#Cc4cccnc4)cc3)[C@@H](CO)N12	-5.8
OC[C@@H]1[C@H](c2ccc(-c3ccccc3)cc2)[C@@H]2CN(Cc3ccccn3)CCCCN12	-3.03
N#Cc1ccc(-c2ccc(C3[C@@H]4CN(C(=O)C5CCOCC5)C[C@H]3N4)cc2)cc1 (stereo partly drawn)	–
CC(C)[C@@H]1C(=O)NCCC=CC[C@H](C)Oc2ccccc2C(=O)N1C (mixture of isomers)	–
CC(C)CC#Cc1ccc([C@@H]2[C@@H](CO)N3CCCCN(C(=O)NC4CCCC4)C[C@@H]23)cc1	–
COc1cccc(CN2[C@@H]3CNC[C@H]2[C@H]3c2ccc(-c3ccccc3OC)cc2)c1	-3.38
Cc1nn(C)cc1NC(=O)C[C@@H]1CC[C@H]2[C@H](COc3ccc(NC(=O)C4CCOCC4)cc3C(=O)N2C)O1	–
COCC(=O)N1CC(=O)N2[C@H](CO)[C@@H](c3ccc(C#CC(C)C)cc3)[C@@H]2C1	–
O=C(C1CCOCC1)N1C[C@@H]2N[C@H](C1)C2c1ccc(-c2cncnc2)cc1 (stereo partly drawn)	–
COc1cccc(NC(=O)N2CC(=O)N3[C@H](CO)[C@@H](c4ccc(C5=CCCCC5)cc4)[C@H]3C2)c1	–
CCS(=O)(=O)Nc1ccc2c(c1)C(=O)N(C)[C@H]1CC[C@H](CC(=O)N[C@H]3CCN(Cc4ccccc4)C3)O[C@@H]1CO2	–
O=C(CN1CCOCC1)N1CCCCN2[C@H](C1)[C@H](c1ccc(Br)cc1)[C@@H]2CO	–
Fc1cccc(-c2ccc(C3[C@@H]4CN(Cc5cccnc5)C[C@H]3N4)cc2)c1 (stereo partly drawn)	–
SMILES	IDE exosite inh
CC(C)NC(=O)N1CCCCN2[C@H](CO)[C@H](c3ccc(C#CC4CC4)cc3)[C@H]2C1	–
CN(C)C(=O)c1ccc(-c2ccc(C3[C@@H]4CN(C(=O)C5CC5)C[C@H]3N4)cc2)cc1 (stereo partly drawn)	–
COc1ccc2c3c([nH]c2c1)[C@@H](CO)NCC31CCN(C(=O)c2ccccc2)CC1	–
N#C[C@@H]1[C@H](c2ccc(-c3cncnc3)cc2)[C@H](CO)N1C(=O)Cc1ccccc1	–
CC(=O)N1CC(=O)N2[C@@H](CO)[C@@H](c3ccc(C#Cc4cccnc4)cc3)[C@@H]2C1	-3.85
c1ccc(CN2C[C@@H]3N[C@H](C2)C3c2ccc(-c3ccncc3)cc2)cc1 (stereo partly drawn)	–
CCC(=O)N1[C@H](CO)[C@H](c2ccccc2)C12CN(C(=O)c1ccncc1)C2	–
COc1ccc2c3c([nH]c2c1)[C@@H](CO)N(C(=O)CN1CCOCC1)CC31CN(Cc2ccccc2)C1	–
O=C(CC1CC1)N1CC(=O)N2[C@H](C1)[C@H](c1ccc(-c3ccccc3)cc1)[C@@H]2CO	-5.09
CS(=O)(=O)N1[C@H](C#N)[C@H](c2ccccc2-c2ccc(F)cc2)[C@H]1CO	–
COc1cccc(C#Cc2ccc([C@@H]3[C@H]4CN(C(=O)c5ccncc5)CC(=O)N4[C@H]3CO)cc2)c1	–
OC[C@H]1[C@H](c2ccc(C#Cc3ccccc3)cc2)[C@H]2CN(CC3CCOCC3)CCCCN21	–
CCC(=O)Nc1ccc2c(c1)C(=O)N(C)C[C@@H](OC)[C@@H](C)CN(Cc1nccs1)[C@@H](C)CO2	–
N#C[C@H]1[C@@H](c2ccc(C#Cc3ccccc3F)cc2)[C@H](CO)N1C(=O)C1CC1	–
CCC(=O)N1CC(=O)N2[C@H](C1)[C@H](c1ccc(-c3cccnc3)cc1)[C@@H]2CO	–
O=C(C1CCCC1)N1CC(=O)N2[C@@H](CO)[C@H](c3ccc(-c4ccccc4F)cc3)[C@@H]2C1	-5.7
COc1ccc(NC(=O)N2CCCCN3[C@H](CO)[C@H](c4ccc(-c5ccccc5F)cc4)[C@@H]3C2)cc1	–
O=C(c1ccncc1)N1CCCCN2[C@H](CO)[C@H](c3ccc(C#Cc4ccccn4)cc3)[C@@H]2C1	–
CC(C)NC(=O)N1CCCCN2[C@H](C1)[C@H](c1ccc(C#Cc3ccccc3)cc1)[C@@H]2CO	-12.5
O=C1CN(S(=O)(=O)Cc2ccccc2)C[C@H]2[C@@H](c3ccc(C#Cc4ccc(F)cc4)cc3)[C@@H](CO)N12	–
CN(C[C@@H]1[C@@H](c2ccccc2)[C@H](CO)N1C(=O)C1CCC1)C(=O)c1ccccn1	–
O=C(CC1CC1)N1CC(=O)N2[C@H](C1)[C@@H](c1ccc(/C=C/c3ccccc3)cc1)[C@@H]2CO	–
CNC(=O)C[C@@H]1CC[C@@H]2[C@@H](COc3ccc(NS(=O)(=O)c4ccc(F)cc4)cc3C(=O)N2C)O1	–
COc1cccc(C(=O)Nc2ccc3c(c2)OC[C@@H](C)N(CCc2ccccc2)C[C@@H](C)[C@H](OC)CN(C)C3=O)c1	–
COc1cccc(-c2ccc(C3[C@H]4CNC[C@@H]3N4C(=O)Nc3ccccc3Cl)cc2)c1 (stereo partly drawn)	–
SMILES	IDE exosite inh
CCS(=O)(=O)Nc1ccc2c(c1)C(=O)N(C)[C@@H]1CC[C@@H](CC(=O)N3CCN(C)CC3)O[C@H]1CO2	–
Cc1ccc(S(=O)(=O)N(C)C[C@@H]2OCCCC[C@@H](C)Oc3ccc(NC(=O)c4ccncc4)cc3C(=O)N([C@@H](C)CO)C[C@H]2C)cc1	–
CC(C)NC(=O)N1CCCCN2[C@@H](CO)[C@@H](c3ccc(C#Cc4ccccc4F)cc3)[C@@H]2C1	-3.1
CC(=O)NC[C@@H]1[C@@H](c2ccc(C3=CCCC3)cc2)[C@@H](CO)N1C(=O)CN(C)C	–
O=C(c1ccc(F)cc1)N(CC1CCC1)C[C@H]1N[C@@H](CO)[C@H]1c1ccccc1	–
CC(C)NC(=O)N1CCCCN2[C@H](CO)[C@@H](c3ccc(C#Cc4ccccc4)cc3)[C@H]2C1	-9.21
O=C(NC1CCCC1)N1CCCCN2[C@H](CO)[C@H](c3ccc(-c4ccncc4)cc3)[C@@H]2C1	–

Screens deposited in PubChem by Broad Institute.
